Pf growth 48h: P. falciparum growth inhibition at 48 hours (one generation); AID 504832; Potency, µM (titrated, usually from 28.7 µM), for inactives: at the highest dose activity change, negative = inhibition, hits mostly inhibitors; P. falciparum luciferase growth in erythrocytes, 48 h; 5.9% of 310,000 active
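Luciferase-expressing parasites in RBCs, 2% Hct / 0.1% parasitemia final; RPMI 1640 + 0.5% Albumax; 37 C, 5% CO2, one generation; luminescence read-out, lower signal = inhibition.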
Pf growth 96h: P. falciparum growth inhibition at 96 hour, primary screen for plastid delayed-death inhibitors; P. falciparum luciferase reporter growth, 96 h; Potency, µM (top dose mostly 28.7 µM), for the others: at the highest dose activity change, negative = inhibition, most hits filed as inhibitors; 6.9% of 320,000 active; AID 504834
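Compounds incubated with erythrocytes infected by luciferase-expressing P. falciparum (2% hematocrit, 0.05% parasitemia final) for 96 hours, 37 C in 5% CO2. Growth inhibition scored as decreased luciferase luminescence.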
Vaccinia Venus: inhibitors of vaccinia virus (Venus reporter); 0.46% of 330,000 active; Potency, µM (top dose mostly 36.5 µM), inactives show at the highest dose activity change, negative = inhibition, usual class: inhibitors; Vaccinia virus Venus reporter expression, fluorescence; AID 720580; calls by dose curve; tested in A549 cells; note: nearly all actives have a fitted effect of over 30% in size
VACV mCherry inh: inhibitors of vaccinia virus infection (mCherry reporter signal); Potency, µM (titrated, usually from 36.5 µM), for the others: at the top dose activity change, negative = inhibition, most hits filed as inhibitors; Vaccinia virus mCherry reporter infection, fluorescence; 0.63% of 310,000 active; calls by dose curve; tested in A549 cells; note: nearly all actives have a fitted effect of over 35% in size
AMA1 RON2 block: disrupts binding of P. falciparum AMA1 to RON2 | AlphaScreen AMA1-biotinylated RON2 peptide binding | Potency, µM (series often up to 58.2 µM), inactives show at the top dose activity change, negative = inhibition, actives largely listed as inhibitors | 0.2% of 360,000 active | AID 720542;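 note: 0% = vehicle wells and -100% = peptide control; nearly all actives have a fitted effect of over 45% in size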
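AMA1 (3D7) with his tag at 25 nM final met compounds first, then biotinylated RON2 peptide at 25 nM; detection used donor plus acceptor beads, 10 µg/mL apiece, read by AlphaScreen after 30 min at room temperature.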
* hit, by the source's call; i = inactive; ? = inconclusive; . = no result shown; [ ] = remark or other dose. In the library only some 8.7% were active in any assay of this set; here they are far more common. Unless noted, calls come from the whole dose curve; as a rule, active = well fitted curve in the direction sought with a large enough effect; inconclusive = small, poorly fitted or top-dose-only effect, or another doubt; inactive = no such curve, though single readings can be large; an effect the other way counts as inactive or inconclusive. Unless noted, % is set by controls: 0 for no effect and ±100 for the full control effect; potency is the fitted concentration of half-maximal effect.

SMILES	Pf growth 48h	Pf growth 96h	Vaccinia Venus	VACV mCherry inh	AMA1 RON2 block
CCOC(=O)C1CCCN(C(=O)c2ccc(S(=O)(=O)NCc3ccco3)cc2)C1 (stereo not given)	?	12µM*	-11%	i	-11%
CC1N(C)c2cc(NC(=O)c3ccco3)ccc2C1(C)C (stereo not given)	-71%	16%	163%	130%	?
N#Cc1cccc(NC(=O)C2CCN(S(=O)(=O)c3ccc4c(c3)CCCN4C(=O)C3CCC3)CC2)c1	.	.	-16%	-12%	.
CCOC(=O)c1cccc(NC(=O)C2=C(C)C(=O)OC23CCCCC3)c1	.	.	-4%	-5%	.
O=C(CNC(=O)c1ccccc1Cl)OCc1cc(=O)n2ccsc2n1	.	.	5%	0%	.
CCn1nc(C)cc1C(=O)NC1CCCc2c1cnn2-c1ccc(C)c(C)c1 (stereo not given)	?	15µM*	?	-29%	11%
CC(C)C(NC(=O)c1ccccc1)C(=O)OCc1cc([N+](=O)[O-])cc2c1OCOC2 (stereo not given)	-8%	-18%	-14%	-10%	8%
CCOC(=O)c1c(NC(=O)Cc2coc3cc(C)cc(C)c23)sc2c1CCC2	.	.	1%	-1%	.
O=C(CNC(=O)c1ccc(Br)cc1)N/N=C/c1ccc[nH]1	30%	9%	-14%	i	-13%[2.32 µM]
Oc1ccc(-c2csc(Nc3ccc4c(c3)OCO4)n2)c(O)c1	.	.	?	?	47%
CC1(C)CC(=O)C=C(N2CCNCC2)C1	16%	-15%	.	.	27%
CCC1CCCCN1C(=O)CCNS(=O)(=O)c1ccc2c(c1)oc(=O)n2C (stereo not given)	?	2.3µM*	.	.	6%
CCCCCCC(=O)N(O)C1CC(=O)N(c2ccc(F)cc2)C1=O (stereo not given)	4.7µM*	9.3µM*	10%	-10%	-7%
O=C(NCc1ccc(Cl)cc1)C1CCN(S(=O)(=O)c2ccc3c(c2)CCCN3C(=O)C2CCC2)CC1	.	.	-20%	-25%	.
CC(=O)c1ccc(NC(=O)C2CCC(C)(C(=O)O)C2(C)C)cc1 (stereo not given)	13%	?	-1%	-4%	-6%
CCOc1ccc(N=C2NC(=O)C(CC(=O)O)S2)cc1 (stereo not given)	19%	160%	-4%	-10%	0%
CCc1ccccc1NC(=O)Nc1cc(C(=O)NCc2ccccc2OC)ccc1N1CCCC1	.	.	-13%	i	.
O=C(Nc1ccc(S(=O)(=O)N2CCC(c3nc4ccccc4s3)CC2)cc1)c1ccccc1	.	.	-24%	?	.
Cc1ccc(C(c2ccc(C)o2)c2cccc([N+](=O)[O-])c2O)o1	7.4µM*	4.7µM*	.	.	?
CCc1ccc(NC(=O)C(CC)n2c(=O)c(-c3ccccc3NC(C)=O)nc3ccccc32)cc1 (stereo not given)	.	.	-6%	-4%	.
Cc1ccc2[nH]c(C(=O)N/N=C/c3ccccc3C(=O)O)c(-c3ccccc3)c2c1	-20%[0.00184 µM]	0.74µM*	.	.	27%
COc1cc2c(cc1OC)-c1cc3ccc4c(c3c[n+]1CC2)OCO4	1µM*	0.15µM*	11%	-12%	-29%
Cc1ccc2[nH]c(=O)c(CN(Cc3cccnc3)C(=S)NCCCN(C)C)cc2c1	15µM*	6%	-8%	-3%	17%
Cc1ccc(C(=O)SC2=NCCS2)cc1	11%	9.3µM*	-16%	-23%	9%
Cn1c(=O)oc2cc(S(=O)(=O)NCCN3CCc4ccccc4C3)ccc21	14%	8.3µM*	.	.	9%
SMILES	Pf growth 48h	Pf growth 96h	Vaccinia Venus	VACV mCherry inh	AMA1 RON2 block
CC(=O)N1CCC(C(=O)Nc2nnc(C(C)C)s2)CC1	.	.	-8%	0%	.
CCCC(=O)c1cc(F)c(N2CCOCC2)cc1C	18%	1.3µM*	-9%	-14%	4%
CCOc1ccc(S(=O)(=O)N2CCC(C(=O)OCc3cccc(OC)c3OC)CC2)cc1	9.3µM*	?	.	.	1%
O=c1cc(CN2CCN(Cc3ccccc3)CC2)c2cc(O)ccc2o1	-24%	?	.	.	-2%
O=C1CCC([N+](=O)[O-])C(c2cccc([N+](=O)[O-])c2)N1 (stereo not given)	6%	?	-10%	-1%	2%
CC(C)n1c(=O)c(C=Nc2ccc(Cl)cc2)c(O)n(Cc2ccco2)c1=O	10µM*	1µM*	.	.	.
CC(Sc1nc2cc(Cl)ccc2s1)C(=O)Nc1cccc(S(=O)(=O)N2CCOCC2)c1 (stereo not given)	-22%	13µM*	-20%	-13%	-8%

Screening results: PubChem BioAssay, National Center for Advancing Translational Sciences (NCATS)
